According to ChEMBL document CHEMBL1857833, “Screening and optimization of specific chemical series against human African Trypanosomiasis (HAT)”:
Screen size: about 4,400 compounds; about 390 (8.9%) showed an effect of 50% or more. The list comes from a sample in which strong results are over-represented; it also holds similar structures and randomly drawn compounds.

Test system: Trypanosoma brucei
Test: DNDI: Inhibition of Human African Trypanosomiasis, SBRI 427, in vitro at 2 ug.mL-1
Format: functional

First: COc1ccc(OC)c(CCNCc2coc(-c3ccc(C(C)(C)C)cc3)n2)c1
Second: COc1ccc(OC)c(CCNCc2coc(-c3ccc(C)cc3)n2)c1
The “% inhibition” value of the first is higher: 74% for the first, 7% for the second.

Going from `COc1ccc(-c2nc(CNCCc3cc(OC)ccc3OC)co2)cc1` to `COc1ccc(OC)c(CCNCc2coc(-c3ccccc3C)n2)c1`, the “% inhibition” value rises from 7% to 11%.

Compared with `COc1ccc(Oc2nc(C)ccc2/C(=N/O)N2CC2C)cc1` (stereo not given), `Cc1ccc(/C(=N/O)N2CC2C)c(Oc2cccc(C(C)C)c2)n1` (stereo not given) is lower in “% inhibition” value: 14% for the first, -6% for the second.

First: CC1CN1/C(=N\O)c1ccc(Oc2ccc3ccccc3c2)nc1 (stereo not given)
Second: CC1CN1/C(=N\O)c1ccc(Oc2ccc3oc4ccccc4c3c2)nc1 (stereo not given)
The “% inhibition” value of the first is lower: 8% for the first, 68% for the second.

First: Cc1cc(C)cc(Oc2ccc(/C(=N/O)N3CC3C)cn2)c1 (stereo not given)
Second: Cc1ccc(/C(=N/O)N2CC2C)c(Oc2cccc3ccccc23)n1 (stereo not given)
The “% inhibition” value of the first is lower: 3% for the first, 12% for the second.
